# In the supplement of paper PMC3545927:
# The list shows a part of the results. How many sequences the whole screen found active is unknown.
# Biological target: furin, P09958
# Assay: furin cleavage Z-score vs untreated control; higher = more cleavage, active = 3.5 or more, inactive = 1 or less, 8 variable residues between constant flanks
# Procedure, shortened: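 Magnetic beads held 8-mer peptides by the N-terminus, each fused to a cDNA oligonucleotide, and purified furin was added for 7.5, 15 or 30 min. Released DNA was sequenced after PCR adapter tagging. The cleavage Z-score is the log count relative to furin-free reactions, lowess-adjusted and divided by median absolute deviation.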
# 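Further: purified furin at 1:10 enzyme:substrate in 50 mM HEPES pH 7.5.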
# Sequence of furin, P09958 (P09958 whole entry): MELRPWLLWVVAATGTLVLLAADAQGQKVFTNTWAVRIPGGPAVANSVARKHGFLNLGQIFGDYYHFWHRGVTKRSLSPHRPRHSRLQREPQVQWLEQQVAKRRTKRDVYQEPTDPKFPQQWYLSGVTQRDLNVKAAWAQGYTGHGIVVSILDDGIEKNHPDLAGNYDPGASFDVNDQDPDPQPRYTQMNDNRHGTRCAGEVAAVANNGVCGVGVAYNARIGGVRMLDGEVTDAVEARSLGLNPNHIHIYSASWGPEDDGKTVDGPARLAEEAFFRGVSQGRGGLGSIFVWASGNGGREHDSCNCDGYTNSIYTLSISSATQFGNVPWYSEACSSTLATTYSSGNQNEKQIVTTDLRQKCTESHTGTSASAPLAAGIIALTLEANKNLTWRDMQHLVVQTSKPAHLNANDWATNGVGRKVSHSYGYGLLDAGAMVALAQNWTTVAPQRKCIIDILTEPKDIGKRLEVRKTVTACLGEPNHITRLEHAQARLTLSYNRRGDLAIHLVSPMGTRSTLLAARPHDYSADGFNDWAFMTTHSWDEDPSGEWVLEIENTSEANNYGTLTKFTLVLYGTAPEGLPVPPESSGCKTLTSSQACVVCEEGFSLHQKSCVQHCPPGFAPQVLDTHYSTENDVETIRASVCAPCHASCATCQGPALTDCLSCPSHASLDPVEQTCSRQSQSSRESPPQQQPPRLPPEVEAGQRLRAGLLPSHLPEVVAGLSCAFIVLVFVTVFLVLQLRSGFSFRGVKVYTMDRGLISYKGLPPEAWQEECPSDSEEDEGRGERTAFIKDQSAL
Sequence,furin cleavage Z-score (7.5 min),furin cleavage Z-score (15 min),furin cleavage Z-score (30 min)
CAMEECSRHLAGNASASA [HC1733],0.727 (inactive),0.671 (inactive),1.88
CAALTGTYVYAGNASASA [HC632],1.19,-0.31 (inactive),-0.691 (inactive)
CAKPDYEPPVAGNASASA [HC1312],0.808 (inactive),-0.123 (inactive),0.46 (inactive)
CAEVPCHYPSAGNASASA [HC2369],0.223 (inactive),1.34,1.34
CAVVWCSMSYAGNASASA [HC2028],0.181 (inactive),0.241 (inactive),0.133 (inactive)
CAVQYLYGVGAGNASASA [HC510],-0.596 (inactive),-1.07 (inactive),-0.127 (inactive)
CANEECSQHLAGNASASA [HC1681],0.726 (inactive),1.58,-0.0685 (inactive)
CATTPCSMSWAGNASASA [HC1886],0.125 (inactive),0.0823 (inactive),0.51 (inactive)
CADLEDRDRSAGNASASA [HC487],-0.326 (inactive),-1.64 (inactive),-1.38 (inactive)
CAGSSREVRSAGNASASA [FS-29],2.81,4.54 (active),4.54 (active)
CAGSSRRRRSAGNASASA [FS-1334],9.7 (active),10.8 (active),6.42 (active)
CAGSSRLDRSAGNASASA [FS-1208],1.21,1.38,0.97 (inactive)
CAFSSREERSAGNASASA [FS-589],-0.625 (inactive),-0.927 (inactive),-2.43 (inactive)
CASDFRRRRSAGNASASA [FS-868],9.07 (active),7.71 (active),7.52 (active)
CAAPVRRDRSAGNASASA [FS-977],6.44 (active),6.02 (active),5.28 (active)
CALEQALDCEAGNASASA [HC1590],-1.94 (inactive),0.416 (inactive),-0.45 (inactive)
CAGLVPRGSAAGNASASA [TR1],0.366 (inactive),-0.466 (inactive),-0.254 (inactive)
CAMEEQSQHLAGNASASA [HC19],0.113 (inactive),0.699 (inactive),0.674 (inactive)
CAAIPLEVIKAGNASASA [HC850],-0.209 (inactive),0.792 (inactive),-0.386 (inactive)
CAGFRRFKRSAGNASASA [FS-240],8.1 (active),5.19 (active),7.05 (active)
CAGFRRSMDQAGNASASA [FS-2860],-0.496 (inactive),-0.187 (inactive),0.074 (inactive)
CANQLRVKRSAGNASASA [FS-554],5.48 (active),5 (active),3.97 (active)
CALQRRVKRSAGNASASA [FS-1463],3.17,3.78 (active),1.92
CAPTHYVPESAGNASASA [HC1126],1.82,-1.79 (inactive),0.876 (inactive)

Sequence,furin cleavage Z-score (7.5 min),furin cleavage Z-score (15 min),furin cleavage Z-score (30 min)
CAPSRRVKRSAGNASASA [FS-1149],8.11 (active),7.59 (active),5 (active)
CALQRRKKKGAGNASASA [FS-1643],-0.863 (inactive),-0.718 (inactive),0.433 (inactive)
CAEVVTSAWVAGNASASA [HC2203],-1.33 (inactive),-0.0621 (inactive),-0.753 (inactive)
CASTTSRSACAGNASASA [HC1390],0.133 (inactive),-0.0614 (inactive),-0.754 (inactive)
CALAGLSTLPAGNASASA [HC1048],0.519 (inactive),1.63,0.445 (inactive)
CALKATCTANAGNASASA [HC1266],0.615 (inactive),2.96,1.42
CARTGKVKRSAGNASASA [FS-497],10.7 (active),9.35 (active),8.07 (active)
CACWRRMKRSAGNASASA [FS-1113],9.77 (active),10.5 (active),7.93 (active)
CAKLFRVKRSAGNASASA [FS-1220],11.7 (active),10.7 (active),8.14 (active)
CAECYDAGCAAGNASASA [HC920],-0.745 (inactive),0.00773 (inactive),-0.466 (inactive)
CAGCPLPPPKAGNASASA [HC1317],0.693 (inactive),-0.374 (inactive),-0.0504 (inactive)
CAVVPRGVNLAGNASASA [TR7],1.05,-0.803 (inactive),1.14
CAMEERSQHLAGNASASA [HC10],-0.0717 (inactive),-0.428 (inactive),1.49
CALYREFDEMAGNASASA [HC1011],0.989 (inactive),0.494 (inactive),-1.47 (inactive)
CAVSPRVKRPAGNASASA [FS-1104],-1.44 (inactive),-0.535 (inactive),-0.559 (inactive)
CALVHRVKRRAGNASASA [FS-274],13 (active),14.7 (active),10.7 (active)
CAGDKRVKRRAGNASASA [FS-159],8.54 (active),8.95 (active),8.22 (active)
CALSPRTFHPAGNASASA [TR5],-0.266 (inactive),0.174 (inactive),-0.959 (inactive)
CAVSPTHYVPAGNASASA [HC1125],0.189 (inactive),0.58 (inactive),-0.874 (inactive)
CAGDSRVMRWAGNASASA [FS-591],0.599 (inactive),-0.204 (inactive),0.578 (inactive)
CALSPRPISYAGNASASA [HC737],0.872 (inactive),0.348 (inactive),0.915 (inactive)
CAGDKELRTGAGNASASA [EK10],-0.528 (inactive),-3.59 (inactive),-0.0871 (inactive)
CAVSPRVKRRAGNASASA [FS-1105],6.42 (active),5.9 (active),5.56 (active)
CALSPRVKRIAGNASASA [FS-687],8.46 (active),10.4 (active),8.69 (active)
